Tau fluor cs – Counterscreen qHTS for Inhibitors of Tau Fibril Formation, Fluorescence Polarization. tau K18 P301L Alexa594 fluorescence, heparin fibrillization. Potency, µM (series often up to 57.7 µM), inactives show at the top dose activity change, negative = decrease. 280,000 compounds, 0.93% hits; further: potency means the concentration at half of the fitted maximal effect; nearly all actives have a fitted effect of over 55% in size
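Human tau K18 P301L (15 uM unlabeled, 0.24 uM Alexa 594-labeled) in 100 mM sodium acetate pH 7 with 20 uM heparin, 6 hr at 37 C. ThT 30 uM added, 1 hr ambient; Alexa 594 FP and total fluorescence read at 555/632 nm.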
Tau fibril FP – qHTS for Inhibitors of Tau Fibril Formation, Fluorescence Polarization. Microtubule-associated protein tau (Homo sapiens), P10636. K18 P301L tau heparin fibrillization, Alexa594 FP, 6 h. Potency, µM (top dose mostly 57.7 µM), inactives show at the top dose activity, negative = inhibition, hits mostly inhibitors. 280,000 compounds, 0.39% hits; further: potency means the concentration at half of the fitted maximal effect; nearly all actives have a fitted effect of over 55% in size
Target sequence (P10636 561-689 P618L limits assumed): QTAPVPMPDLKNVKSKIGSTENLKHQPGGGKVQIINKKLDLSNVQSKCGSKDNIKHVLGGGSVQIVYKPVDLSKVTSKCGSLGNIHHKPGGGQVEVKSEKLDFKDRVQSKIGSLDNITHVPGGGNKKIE
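Human K18 P301L fragment (15 uM unlabeled plus 0.24 uM Alexa 594-labeled) in 100 mM sodium acetate pH 7 with compound, aggregation induced by 20 uM heparin for 6 hr at 37 C. ThT (30 uM) added for 1 hr, then Alexa 594 FP read.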
FBPA coupling cs – qHTS Assay for Inhibitors of Fructose-1,6-bisphosphate Aldolase from Giardia Lamblia: Coupling assay counterscreen | 290,000 compounds, 0.67% hits | AID 2472, 2010 | coupling enzyme system counterscreen, AmpLite Red fluorescence | activity change, negative = inhibition, % at 58.2 µM, hits read low; in the data active means activity change below about -30%
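First, compound is pin-transferred into glyceraldehyde-3-phosphate coupling-enzyme reagent at 57.5 uM final and held 10 min at RT. Next, substrate, coupling system and AmpLite Red are added. After 20 min RT, fluorescence (525/598 nm) is read.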
Sfp PPTase inh – qHTS Assay for Inhibitors of Bacillus subtilis Sfp phosphopantetheinyl transferase (PPTase); Biochemical Sfp PPTase activity, qHTS; AID 1490, 2009; 310,000 compounds, 3.5% hits; 4'-phosphopantetheinyl transferase ffp (Bacillus subtilis), Q9F4F7; Potency, µM, without a hit: largest response in the series, negative = inhibition, most hits filed as inhibitors;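 further: the enzyme is Sfp with the accession as filed and its product quenches rhodamine fluorescence; potency means the concentration at half of the fitted maximal effect; 0% = enzyme reaction without inhibitor and -100% = no enzyme wells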
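Sfp 15 nM + cpd, 15 min RT; start w/ rhodamine-CoA 5 uM, BHQ-2-YbbR 12.5 uM (final); 50 mM Hepes pH 7.6, 10 mM MgCl2, 0.01% NP-40, 0.01% BSA; read 525/598 nm at 0 and 30 min.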
Tau fibril ThT – qHTS for Inhibitors of Tau Fibril Formation, Thioflavin T Binding. Potency, µM (top dose mostly 57.4 µM), for inactives: at the top dose activity, negative = inhibition, most hits filed as inhibitors. 270,000 compounds, 2.1% hits. recombinant tau K18 P301L (four-repeat tau fragment), heparin-induced fibrillization, ThT fluorescence. Microtubule-associated protein tau (Homo sapiens), P10636. AID 1460, 2008; further: potency means the concentration at half of the fitted maximal effect; nearly all actives have a fitted effect of over 55% in size
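Heparin-induced (20 uM) aggregation of recombinant human K18 P301L tau, 15 uM unlabeled with 0.24 uM labeled, pH 7 acetate buffer, 6 hr at 37 C with compound. Fibrils quantified by 30 uM ThT fluorescence after 1 hr ambient incubation.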
Numbers without * were called inactive; ? = inconclusive; · = not tested or not shown; ! = not confirmed by another sample; [ ] = remark or other dose. The list is not random: actives were taken first. Their share in the collection is about 5.2%. Unless noted, the call rests on the fitted dose curve; in most records, active means well fitted curve in the direction sought with a large enough effect; inconclusive means small, poorly fitted or top-dose-only effect, or another doubt; inactive means no such curve, though single readings can be large; an effect the other way counts as inactive or inconclusive. Unless noted, on the % scale 0 is the no-effect control and ±100 the full control effect.

SMILES	Tau fluor cs	Tau fibril FP	FBPA coupling cs	Sfp PPTase inh	Tau fibril ThT
COc1cccc(CNS(=O)(=O)c2ccc(S(=O)(=O)N3CCCC3)cc2)c1	4%	10%	-53*	10µM*	0%
CCN(CCN(C)C)C(=O)c1ccc2c(c1NCCO)C(=O)c1ccccc1C2=O	-15%	-2%	-37*	?	?
COc1cccc(/C=N/Nc2ncnc(N)c2[N+](=O)[O-])c1OC	-8%	2%	1	45µM*	-13%
Cc1cccc(C(=O)N=c2c(C#N)cc3c(=O)n4cccc(C)c4nc3n2Cc2ccco2)c1	-20%	-9%	2	28µM*	?
COC(=O)c1cc(NC(=O)Nc2cccc(Cl)c2)ccc1Cl	7.9µM*[quencher]	7.9µM*	-2	-6%	?
Cc1c(NS(=O)(=O)c2cccs2)cccc1-c1nc2cccnc2s1	?	-5%	7	4%	-13%
CCOC(=O)c1cnc2cc(C(F)(F)F)ccc2c1Nc1ccc(F)cc1F	-4%	-1%	·	·	4%
O=C(N/N=C/c1ccc([N+](=O)[O-])o1)c1cc(-c2ccc(-c3ccccc3)cc2)nc2ccccc12	-14%	-8%	-4	-2%	-15%
CCOC(=O)c1c(NC(=O)CSc2nnc(Cc3ccccc3)o2)sc(C(C)=O)c1C	-22%	-1%	1	-5%	-23%
CCn1c2ccccc2c2cc(/C=N/n3c(C)nnc3C)ccc21	4%	-1%	-3	50µM*	12%
Cc1cc(-c2ccccc2)nc(N/N=C/c2ccco2)n1	-6%	-4%	1	3%	-16%
COc1cc(/C=N/N2CCN(C3c4ccccc4-c4ccccc43)CC2)cc(OC)c1O	?	12%	-5	40µM*	?
CC(C)NS(=O)(=O)c1ccc2nc(NC(=O)c3cncc(Br)c3)sc2c1	-7%	1%	·	·	15%
CC1=C(C)Cc2c(OC(=O)c3ccccc3)ccc(OC(=O)c3ccccc3)c2C1	-19%	-7%	5	10%	-14%
COc1cc(/C=N/Nc2nc3ccccc3[nH]2)cc(OC)c1O	16µM*[quencher]	?	1	14µM*	11µM*
Fc1ccccc1-c1nc(-c2ccccc2)oc1NC1CCCCC1	4%	5%	1	-15%	?
O=C(COc1cccc(C(F)(F)F)c1)N1CCN(c2ccccc2O)CC1	-20%	9%	1	18%	-9%
O=C(Nc1nc2cc3c(cc2s1)OCCO3)c1ccncc1	-17%	?	-4	2%	?
CCOc1cccc(C(=O)c2ccc(O)c(O)c2O)c1	?	?	-22	-79%	22µM*
CCOC(=O)c1cnc2ccc(Cl)cc2c1Nc1ccc(OCC)cc1	-20%	?	·	·	?
COC(=O)c1c(NC(=O)Cn2nc(C(F)F)cc2C(F)F)sc(C)c1C	-11%	7%	0	56µM*	5%
C=C(C)C(=O)N1CC2(CC(c3cccc(NC(=O)/C=C\C=C/C)c3)=NO2)C[C@H]1C(N)=O (stereo partly specified)	-4%	0%	0	20µM*	-17%
S=P(c1ccc(N2CCOCC2)cc1N1CCOCC1)(N1CCOCC1)N1CCOCC1	0%	-6%	1	35µM*	-2%
O=C1S/C(=C\C=C\c2ccco2)C(=O)N1c1ccc(O)cc1	16µM*[quencher]	?	-23	?	14µM*
Cc1ccc(C)c(S(=O)(=O)Nc2ccc(O)c3ccccc23)c1	·	·	-9	71µM*	·
SMILES	Tau fluor cs	Tau fibril FP	FBPA coupling cs	Sfp PPTase inh	Tau fibril ThT
CCC(=O)N1c2ccc(S(=O)(=O)NCc3ccc(F)cc3)cc2CC1C (stereo unspecified)	-9%	-3%	·	·	0%
CC1CCCCN1S(=O)(=O)c1ccc2[nH]c(=O)cc(C(=O)NCCc3ccc(Cl)cc3)c2c1 (stereo unspecified)	-18%	?	·	·	0%
CCN(CC)S(=O)(=O)c1ccc2oc(C(=O)NCc3ccc(C)cc3)c(C)c2c1	-22%	2%	-2	25µM*	-17%
COc1ccc(-c2nc3cnc(N4CCN(C)CC4)nc3n(CCc3ccccc3)c2=O)cc1	·	·	2	26%	·
CC(NC(=O)/C(C#N)=C/c1ccc(Cl)c([N+](=O)[O-])c1)c1ccccc1 (stereo unspecified)	4%	9%	-11	25µM*	6%
Cc1ccc(NC(=O)c2cnc(SCC(=O)N3CCOCC3)n(C)c2=O)cc1C	1%	-6%	·	·	?
N#Cc1c(-c2cccnc2)cc(-c2ccccc2)nc1N	-6%	-1%	0	-1%	-3%
CC(C)Cc1nn2c(=O)cc(COC(=O)c3ccc(NC(=O)C4CCCCC4)cc3)nc2s1	0%	-1%	·	·	0%
O=C(CC1CS(=O)(=O)CC1CC(=O)Nc1ccc2c(c1)OCCO2)Nc1ccc2c(c1)OCCO2 (stereo unspecified)	-11%	-7%	-6	22µM*	6%
CCCCC[n+]1ccn(C2=C([O-])c3ccccc3C(=O)/C2=N\S(=O)(=O)c2ccc(Br)cc2)c1	?	?	-24	8%	11µM*
COc1ccc2c(c1)OC(C)(C)C(c1ccccc1)C2c1ccc(OCCN2CCCC2)cc1 (stereo unspecified)	·	·	·	50µM*	·
COc1cccc(NC(=O)CSc2nc3ccc(NC(=O)c4cccs4)cc3s2)c1	7.1µM*[quencher]	7.9µM*	·	·	0%
COc1ccc(C(=O)/C=C/c2cc(OC)c(O)c(OC)c2)c(F)c1	-4%	0%	-10	79µM*	4%
NCCCCCCNS(=O)(=O)c1cccc2c(Cl)cccc12	-18%	2%	3	63µM*!	-12%
COC(=O)Cc1[nH]n(-c2ccccc2)c(=O)c1C(C)=Nc1ccccc1	-7%	-6%	0	10%	?
CCCCCCCOC(=O)C[N+](C)(C)CCOC1CC2CCC1(C)C2(C)C (stereo unspecified)	2%	0%	2	50µM*	?
COc1cc([C@@H]2Oc3cc([C@H]4Oc5cc(O)cc(O)c5C(=O)[C@H]4O)ccc3O[C@H]2CO)ccc1O	?	-1%	1	-30%	?
O=C1C(=O)N(CCN2CCOCC2)C(c2ccccn2)/C1=C(/O)c1ccc(F)cc1 (stereo unspecified)	-23%	-12%	-22	56µM*	?

Compound activity: PubChem BioAssay, National Center for Advancing Translational Sciences (NCATS)
